Screening data deposited in PubChem by National Center for Advancing Translational Sciences (NCATS).
Sfp inh: inhibitors of Bacillus subtilis Sfp phosphopantetheinyl transferase. Q9F4F7. Biochemical Sfp PPTase activity, qHTS. Potency, µM, inactives show largest response in the series, negative = inhibition, usual class: inhibitors. 310,000 tested, 3.5% active;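 note: the enzyme is Sfp with the accession as filed and its product quenches rhodamine fluorescence; 0% = enzyme reaction without inhibitor and -100% = no enzyme wells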
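Buffer: 50 mM Hepes-Na pH 7.6, 10 mM MgCl2, 0.01% Nonidet P-40, 0.01% BSA. Enzyme 15 nM, pre-exposed to compound 15 min; substrates then added and fluorescence change tracked over 30 min.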
G9a inh: blocks human histone lysine methyltransferase G9a; G9a H3K9 monomethylation, AlphaScreen, 2 h; AID 504332; Potency, µM (top dose mostly 102 µM), without a hit: top-dose activity, negative = inhibition, actives largely listed as inhibitors; 350,000 tested, 8.8% active; Q96KQ7; note: % is set by controls: 0 for no effect and ±100 for the full control effect; nearly all actives have a fitted effect of over 75% in size
Target sequence (Q96KQ7 913-1193 limits assumed): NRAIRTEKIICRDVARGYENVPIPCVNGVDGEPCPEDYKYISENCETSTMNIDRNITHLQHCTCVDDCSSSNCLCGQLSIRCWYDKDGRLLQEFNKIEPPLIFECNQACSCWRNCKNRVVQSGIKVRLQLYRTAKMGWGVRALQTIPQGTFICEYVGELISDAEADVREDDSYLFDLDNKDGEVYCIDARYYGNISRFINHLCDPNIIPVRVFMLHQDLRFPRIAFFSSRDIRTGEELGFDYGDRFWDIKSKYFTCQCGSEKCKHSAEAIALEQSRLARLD
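Compounds were preincubated with 20 nM G9a for 15 min, after which biotinylated H3K9 peptide (500 nM) and SAM (20 uM) started a 2 h room-temperature reaction. Monomethylated product was quantified by antibody-based AlphaScreen chemiluminescence.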
BAZ2B inh: inhibitors of human BAZ2B bromodomain | AlphaScreen BAZ2B-H3K14Ac peptide displacement | Potency, µM (highest dose often 114 µM), without a hit: at the top dose activity change, negative = inhibition, usual class: inhibitors | 360,000 tested, 4.4% active | AID 504333; note: % is set by controls: 0 for no effect and ±100 for the full control effect; nearly all actives have a fitted effect of over 60% in size
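In this displacement format the biotinylated H3(5-23) peptide acetylated at Lys14 serves as ligand at 50 nM, with BAZ2B at 50 nM in PBS pH 7.4 containing 0.01% Tween-20. Donor and acceptor beads are 10 ug/mL final.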
JMJD2A Tudor inh: blocks the human JMJD2A Tudor domain; AlphaScreen JMJD2A-Tudor / H3K4me3 peptide binding; Potency, µM (top dose mostly 114 µM), without a hit: top-dose activity change, negative = inhibition, most hits filed as inhibitors; 390,000 tested, 4.4% active; note: % is set by controls: 0 for no effect and ±100 for the full control effect; nearly all actives have a fitted effect of over 50% in size
HP1b binding inh: blocks HP1-beta chromodomain binding to methylated histone tails; AID 540317; 390,000 tested, 0.56% active; Potency, µM (titrated, usually from 114 µM), without a hit: at the highest dose activity change, negative = inhibition, hits mostly inhibitors; P83916; AlphaScreen HP1-beta / biotin-H3K9me3 peptide binding; note: nearly all actives have a fitted effect of over 70% in size
Target sequence (P83916 whole entry, looked up): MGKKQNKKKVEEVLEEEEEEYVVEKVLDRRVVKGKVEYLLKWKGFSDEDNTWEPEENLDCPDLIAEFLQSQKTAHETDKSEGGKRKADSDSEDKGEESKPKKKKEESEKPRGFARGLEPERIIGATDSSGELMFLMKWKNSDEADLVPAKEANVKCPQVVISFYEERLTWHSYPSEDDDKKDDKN
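Compound inhibition of the preformed complex between 50 nM HP1-beta and 50 nM biotinylated H3K9me3 peptide was read by AlphaScreen. Buffer was PBS pH 7.4 with 0.01% Tween-20. Incubations ran 30 min at room temperature, with 10 ug/mL donor/acceptor beads.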
* hit, by the source's call; ? = inconclusive; · = no result given; ! = not active in a repeat; [ ] = another dose, or the depositor's remark. Sampled rows, rich in hits. Any-hit rate of the full collection: about 12%. Calls come from the whole dose curve; as a rule, active = well fitted curve in the direction sought with a large enough effect; inconclusive = small, poorly fitted or top-dose-only effect, or another doubt; inactive = no such curve, though single readings can be large; an effect the other way counts as inactive or inconclusive. Potency is the fitted concentration of half-maximal effect.

SMILES	Sfp inh	G9a inh	BAZ2B inh	JMJD2A Tudor inh	HP1b binding inh
CC(C)Cn1c(C(C)C)nc([N+](=O)[O-])c1Sc1ccc(Cl)cn1	-3.5%	?	-8.2%	-12.2%[57.1 µM]	28.6%
COCCNc1ccnc(-c2ccccc2C)n1	?	0.3%[0.501 µM]	·	·	·
C=CCNCc1cc(=O)n2c(-c3ccccc3)csc2n1	-25.2%	?	50.1µM*	3.55µM*	?
CCN1CCN(c2cc(=O)n(C3CCCCC3)c(=O)[nH]2)CC1	20.2%	50.1µM*	10.7%	7.6%	57.7%
Cc1cccc(OCc2n[nH]c(=S)o2)c1C	-2.2%	20µM*	56.2µM*	-12.9%	50.0%
CCN(CC)CCn1c(O)c(N=O)c2ccccc21	8.4%	-43.0%	-1.0%	-11.9%	16.0%
CC(C)C(=O)N/N=C/c1ccc(OCc2ccccc2)cc1	7.9%	-5.5%	2.8%	-12.6%[57.1 µM]	13.7%
Cc1cc(N=Nc2ccc(Cl)cc2)cc(CN2CCOCC2)c1O	-1.6%	7.94µM*	10µM*	15.8µM*	39.8µM*
CN(C)c1oc(-c2ccccc2Cl)nc1S(=O)(=O)c1ccccc1	-3.9%	79.4µM*	?	?	3.9%
COc1ccc(-c2ccc(NC(=O)c3ccco3)cc2)nn1	·	39.8µM*	9.1%	-21.3%	-7.9%
S=C(NCCc1cnc[nH]1)NC1CCCC1	5.1%	-6.3%	-13.8%	-23.2%	55.7%
C=CCOc1ccc(/C=N/O)cc1Cl	6.5%	6.2%[59 µM]	10.3%	-2.8%[57.1 µM]	5.6%
Cc1ccc(S(=O)(=O)NCCCCCC(=O)NC(C)(C)CO)cc1	13.4%	6.4%	-8.0%	-3.6%	32.8%
O=C(CSCc1ccccc1Cl)NNC(=S)Nc1ccccc1	8.9%	7.94µM*	-33.2%	?	-28.2%
Cc1cc(C)c(NC(=O)COC(=O)Cc2cccs2)c(C)c1	·	6.5%	2.6%	-7.9%	34.1%
O=C(c1ccccc1)c1ccc(OCC(O)CNCc2ccc(F)cc2)cc1 (centres undefined)	-13.2%	5.01µM*	35.5µM*	5.01µM*	-10.1%
O=C(NC1CCCC1)c1c(O)nc2sccn2c1=O	·	?	1.3%	-15.8%	30.8%
c1coc(CNc2nc3nonc3nc2NCc2ccco2)c1	22.4µM*	?	-15.2%	-30.5%[57.1 µM]	-4.7%
COCCCNCCOCCSc1ccc(Cl)cc1	50.1µM*	?	?	1.78µM*	?
COc1cccc(-c2nc(N3CCCC3)c3ccccc3n2)c1O	-14.9%	·	?	?	-9.2%
COc1c2c(cc3oc(CO[C@@H]4O[C@H](CO)[C@@H](O)[C@H](O)[C@H]4O)cc(=O)c13)O[C@H](C(C)(C)O)C2	·	·	·	-5.7%	45.1%
COCCNC(=S)Nc1ccc2[nH]c(=O)[nH]c2c1	-11.5%	17.8µM*	-22.1%	-9.5%	-2.1%
Nc1c2c(nc3ccccc13)CCC2	-5.8%	-17.7%[59 µM]	-4.8%	-22.2%	23.8%
COC(=O)c1c(NC(=O)c2c(OC)cccc2OC)sc2c1CCCC2	·	?	7.8%	-7.8%	-25.7%
CCOCCCn1c(=S)[nH]c2cc(C(=O)NC3CCCCC3C)ccc2c1=O (centres undefined)	25.6%	45.6%	-1.9%	-2.8%	28.8%
SMILES	Sfp inh	G9a inh	BAZ2B inh	JMJD2A Tudor inh	HP1b binding inh
O=C(CSc1ncnc2ccccc12)N1CCCC1	25.5%	-19.1%	-3.9%	-11.7%	29.7%
C=Cc1ccc2c(c1)N(C)C(=C)S2	10µM*	8.91µM*	-26.4%	?	-6.2%
COc1cccc(/C=N/NC(=S)Nc2cccc(C(=O)O)c2)c1O	-0.8%	39.8µM*	·	15.8µM*	41.3%
CCCC[C@H](O)c1ccccc1	21.4%	-17.9%[12.7 µM]	·	·	·
Nc1ccc2c(c1)C/C(=C/c1ccco1)C2=O	-65.1%	7.08µM*	?	-33.3%	-15.4%
N#C/C(=C\c1cccs1)C(=O)Nc1ccccn1	3.6%	56.2µM*	-24.8%	-24.5%	21.2%
COc1ccc(-c2ncc3ccccn23)cc1	79.4µM*	-40.9%	-15.8%	-30.2%	14.0%
N#C/C(=C/c1ccc(N2CCOCC2)o1)C(=O)NC1CCCCC1	25.1µM*	·	?	-12.0%	26.4%
NC1=C(c2ccc(F)cc2)C(=O)CS1	79.4µM*	11.8%[0.501 µM]	?	-35.8%	13.4%
CSc1ccc(/C=N/Nc2cccc(C(=O)O)c2)cc1	11.5%	3.98µM*	8.91µM*	3.98µM*	10µM*
O=S1(=O)CCC(NC(=S)NCCNC(=S)NC2CCS(=O)(=O)C2)C1 (centres undefined)	?	50.1µM*	8.9%	-10.1%	39.4%
O=C(CCc1ccccc1)Nc1nc2c(F)cc(F)cc2s1	35.5µM*	-4.4%	1.7%	-12.4%	3.5%
COc1cccc(CN2C(=O)c3ccccc3C2C(=O)NCCc2ccccc2)c1 (centres undefined)	·	4.5%[59 µM]	1.1%	-9.6%	26.0%
CC1CCc2c(C(=O)NCc3ccco3)csc2C1 (centres undefined)	-8.7%	56.2µM*	-36.9%	-6.2%	22.0%
N#C/C(=C\c1ccccc1)C(=O)Nc1ccccn1	3.6%	2.0%	1.9%	-15.2%	63.2%
Cc1noc2nc(C(=O)O)nc(N3CCCCC3)c12	·	12.6µM*	?	39.8µM*	6.7%
O=C(O)CC(NCc1ccco1)C(=O)OCCc1ccccc1 (centres undefined)	-13.4%	31.6µM*	-5.2%	6.31µM*	-19.1%
Cc1cc(C)cc(OC(=O)c2snnc2C)c1	·	-45.9%[59 µM]	36.5%	62.3%	79.4%
COc1ccc2[nH]c(C(=O)O)c(NS(=O)(=O)c3ccc(Cl)s3)c2c1	1.3%	?	4.1%	-27.0%	13.3%
O=C(c1cc(C(F)(F)F)cc(C(F)(F)F)c1)N1CCC[C@@]2(CCN(c3ccncc3)C2)C1	-0.5%	3.5%[12.7 µM]	·	·	·
